Results as given in PubChem BioAssay (NCATS).
Results filed as inconclusive are left out. Activity calls are given as the source filed them. Calls come from the whole dose curve.

The compounds below were run against Atrial natriuretic peptide receptor 1 (Homo sapiens) (UniProt P16066) (assay: Natriuretic polypeptide receptor (hNpr1) antagonism - Pilot CMLD screen (AID 1347052;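 note: HEK293 cells with hNpr1 stimulated by hNppA peptide at 0.1 nM; cGMP level read as GloSensor luciferase luminescence after agonist stimulation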)). Conditions: HEK293 hNpr1 GloSensor cGMP luminescence, ANP-stimulated; series mostly up to 9.22 µM.
Sequence of Atrial natriuretic peptide receptor 1 (Homo sapiens) (P16066 whole entry, looked up): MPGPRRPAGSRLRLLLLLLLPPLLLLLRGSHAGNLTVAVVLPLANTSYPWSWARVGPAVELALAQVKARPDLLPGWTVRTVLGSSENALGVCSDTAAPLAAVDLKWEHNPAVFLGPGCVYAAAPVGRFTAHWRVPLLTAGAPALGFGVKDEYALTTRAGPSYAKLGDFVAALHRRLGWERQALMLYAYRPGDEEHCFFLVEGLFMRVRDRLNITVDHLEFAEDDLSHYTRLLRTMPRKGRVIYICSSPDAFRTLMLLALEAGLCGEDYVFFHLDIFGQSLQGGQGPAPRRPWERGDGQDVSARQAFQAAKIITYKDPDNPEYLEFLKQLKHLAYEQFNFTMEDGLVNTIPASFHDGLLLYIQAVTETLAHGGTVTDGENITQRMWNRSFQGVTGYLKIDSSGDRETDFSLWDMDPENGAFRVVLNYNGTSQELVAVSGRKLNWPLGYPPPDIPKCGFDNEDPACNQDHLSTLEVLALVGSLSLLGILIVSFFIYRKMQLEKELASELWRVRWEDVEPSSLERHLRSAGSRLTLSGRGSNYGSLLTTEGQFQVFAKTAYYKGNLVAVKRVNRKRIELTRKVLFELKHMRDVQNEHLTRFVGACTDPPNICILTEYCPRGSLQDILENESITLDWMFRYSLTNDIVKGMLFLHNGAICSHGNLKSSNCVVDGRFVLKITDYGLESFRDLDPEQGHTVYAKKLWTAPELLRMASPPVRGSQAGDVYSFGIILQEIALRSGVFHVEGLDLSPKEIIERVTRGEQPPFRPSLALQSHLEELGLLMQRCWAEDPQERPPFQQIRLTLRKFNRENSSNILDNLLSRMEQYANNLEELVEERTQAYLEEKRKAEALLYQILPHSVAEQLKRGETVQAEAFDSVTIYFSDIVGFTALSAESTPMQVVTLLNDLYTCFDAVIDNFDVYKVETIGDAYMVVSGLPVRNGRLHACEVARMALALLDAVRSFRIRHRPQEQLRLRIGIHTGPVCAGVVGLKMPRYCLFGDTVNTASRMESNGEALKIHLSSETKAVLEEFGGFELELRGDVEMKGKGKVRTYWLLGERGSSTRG

Potency, inactive:
CCc1cc2c(nc1CC)CCN(CCC(C)=NOCC[C@@H]1C=C[C@H](OC(C)=O)[C@@H](COC(C)=O)O1)C2, COCCN1C(=O)CC[C@@]23C1=NC(C(=O)OC)=C(C(=O)OC)[C@@H]2N(CC=C(C)C)c1ccccc13, COc1ccc([C@]23Cc4ccccc4[C@H](O2)c2c(cc(-c4ccccc4)oc2=O)O3)cc1, COC(=O)C1=C(C(=O)OC)[C@@H]2N(C)c3ccccc3[C@@]23CCC(=O)N(Cc2ccc(OC)cc2)C3=N1, C[C@]12C[C@@](C)(C=C1C=Cc1ccc(C(F)(F)F)cc1)C(=O)C[C@H]2c1ccc(C(F)(F)F)cc1, COCC=CC1=CC2=CC(=O)C(C)(OC(=O)c3cnc4ccccc4n3)C(=O)C2=CN1CCc1c[nH]c2ccccc12 (stereo not drawn), COc1cccc([C@H]2Oc3ccc(OC)cc3C(=NO[C@H](C)CN3CCCc4nc(C)c(C)cc43)[C@H]2O)c1, CC1(OC(=O)c2ccc(Cl)nc2)C(=O)C=C2C=C(c3ccsc3)OC=C2C1=O (stereo not drawn), CC(=O)O[C@@H]1C(CO[Si](C)(C)C(C)(C)C)=C(Br)C(=O)[C@@H]2O[C@]12C, C#CC1(O)C2C=C(OC)C(=O)C1C(c1ccccc1)C2C (stereo not drawn), COc1ccc([C@]23Cc4cc(OC)c(OC)cc4[C@H](O2)c2c(cc(C)oc2=O)O3)cc1, COc1ccc(N2C(=O)N3[C@H](c4ccccc4)[C@@H](C)C[C@H]4c5ccccc5C[C@]43C2=O)cc1, Cc1cc2c(c(=O)n1Cc1ccccc1)[C@H]1O[C@](CCCCN3C(=O)c4ccccc4C3=O)(Cc3cc(C#N)ccc31)O2
